Records with an inconclusive call do not appear. Active and inactive are the calls of the source.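 Rule for the calls, unless noted: active = percent response above a set limit, the screen-wide mean plus 3 SD (cut at about 130% in these data); inactive = the rest.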

Assay [1] is described as follows: rapamycin-like changes in RPL19A-GFP expression – cell-based, S. cerevisiae, multiplex flow cytometry, primary screen (AID 1862; in the data active = percent of DMSO control GFP below about 86%;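 note: lower values mimic rapamycin by blocking the RPL19A rise seen in DMSO cells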). Conditions: S. cerevisiae RPL19A-GFP strain, flow cytometry fluorescence, 3 h; at 10 µM; stronger effect = lower value. In general terms: A flow cytometer gives signals particle by particle.
Assay [2] can be described thus: TOR pathway GLN3 branch reporter MEP2-GFP changes – S. cerevisiae, multiplex flow cytometry, primary screen (AID 1867;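 active = GFP response, as percent of the DMSO control, above the screen-wide mean plus 3 SD, about 139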;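 note: median GFP channel fluorescence of barcode-gated MEP2-GFP cells measured by flow cytometry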). Conditions: S. cerevisiae MEP2-GFP strain, 3 h, at 10 µM, stronger effect = higher value, 100% means same as DMSO wells.
Assay [3] in a line: TOR pathway RTG branch CIT2 reporter changes – S. cerevisiae, GFP fusion, multiplex flow cytometry, primary screen (AID 1870).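 Note: barcoded CIT2-GFP strain pooled with four other GFP strains with rapamycin as positive control; median GFP fluorescence per well over plate mean of DMSO wells so 100% = DMSO.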 Conditions: S. cerevisiae CIT2-GFP expression, 3 h, at 10 µM, stronger effect = higher value.
A short description of assay [4]: TOR pathway LAP4-GFP level changes – S. cerevisiae, multiplex flow cytometry, primary screen (AID 1873;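 active = GFP signal, as percent of the solvent control, above the screen mean plus 3 SD, about 149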). The conditions noted are these: S. cerevisiae LAP4-GFP expression, 3 h, at 10 µM, stronger effect = higher value.
The nature of assay [5]: yeast AGP1-GFP level changes, GLN3 branch – cell-based, multiplex flow cytometry, S. cerevisiae, primary screen (AID 1887;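 active = GFP signal above the screen-wide mean plus 3 SD, that is over about 124.5% of the solvent control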;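 note: AGP1-GFP fusion strain of S. cerevisiae within a five-strain barcoded multiplex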). Conditions: 3 h, at 10 µM, stronger effect = higher value.
Assay [6] in a line: reduced mouse 2C T cell binding to pMHC/ICAM-1 vesicles – MLPCN validation set, flow cytometry, LFA-1/ICAM-1 modulator project, pilot screen (AID 2523;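 active = response below a set limit, under 55% cells CD8-positive and vesicle-bound, and CD8 cells' 90th-percentile brightness under 279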;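 for vesicle binding response: mean PE anti-B7-1 fluorescence of CD8+ cells relative to row control; 100% = QL9-loaded vesicles with DMSO vehicle in the same plate row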). The conditions noted are these: 2C mouse CD8+ T cells, at 7 µM, stronger effect = lower value; double positive events: measured here: CD8+/vesicle+ event percentage.
The target of assay [7] is Integrin beta-1 (Homo sapiens) + Integrin alpha-4 (Homo sapiens) (UniProt P13612+P05556). The assay is described as follows: alpha4beta1 integrin LIBS antibody binding reduction – U937 cells, HUTS-21 mAb, flow cytometry, validation set, VLA-4 allosteric modulator project, pilot screen (AID 2674;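 active = inhibition above 50%, about 3 SD of the validation set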;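 note: antibody binding induced by the VLA-4 ligand LDV present at three times its Kd; 0% = LDV ligand with antibody and no compound and 100% = antibody without LDV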). Conditions: HUTS-21 LIBS mAb binding, at 6.7 µM, stronger effect = higher value, binding induced by LDV ligand.
Sequence of Integrin beta-1 (Homo sapiens) + Integrin alpha-4 (Homo sapiens) (P05556 whole entry, looked up): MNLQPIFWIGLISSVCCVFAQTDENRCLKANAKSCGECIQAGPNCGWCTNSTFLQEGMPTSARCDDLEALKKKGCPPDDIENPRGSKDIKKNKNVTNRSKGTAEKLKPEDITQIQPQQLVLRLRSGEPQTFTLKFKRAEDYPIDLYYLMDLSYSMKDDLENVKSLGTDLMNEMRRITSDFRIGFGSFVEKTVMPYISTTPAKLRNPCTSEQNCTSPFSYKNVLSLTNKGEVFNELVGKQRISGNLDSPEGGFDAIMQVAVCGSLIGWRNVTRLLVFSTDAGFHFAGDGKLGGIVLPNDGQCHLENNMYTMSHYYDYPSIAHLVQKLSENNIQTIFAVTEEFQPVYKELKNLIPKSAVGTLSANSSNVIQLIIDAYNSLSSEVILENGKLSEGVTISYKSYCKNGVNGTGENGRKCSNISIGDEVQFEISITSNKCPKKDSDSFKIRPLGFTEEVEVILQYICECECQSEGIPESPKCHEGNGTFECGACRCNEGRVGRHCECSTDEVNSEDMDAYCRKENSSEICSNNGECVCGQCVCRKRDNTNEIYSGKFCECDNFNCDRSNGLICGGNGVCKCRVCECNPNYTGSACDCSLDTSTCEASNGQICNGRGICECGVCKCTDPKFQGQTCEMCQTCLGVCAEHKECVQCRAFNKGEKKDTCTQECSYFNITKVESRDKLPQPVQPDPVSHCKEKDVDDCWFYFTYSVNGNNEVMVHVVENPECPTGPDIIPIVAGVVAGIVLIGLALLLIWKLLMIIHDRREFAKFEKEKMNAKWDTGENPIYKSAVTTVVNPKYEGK
Sequence of Integrin beta-1 (Homo sapiens) + Integrin alpha-4 (Homo sapiens) (P13612 whole entry, looked up): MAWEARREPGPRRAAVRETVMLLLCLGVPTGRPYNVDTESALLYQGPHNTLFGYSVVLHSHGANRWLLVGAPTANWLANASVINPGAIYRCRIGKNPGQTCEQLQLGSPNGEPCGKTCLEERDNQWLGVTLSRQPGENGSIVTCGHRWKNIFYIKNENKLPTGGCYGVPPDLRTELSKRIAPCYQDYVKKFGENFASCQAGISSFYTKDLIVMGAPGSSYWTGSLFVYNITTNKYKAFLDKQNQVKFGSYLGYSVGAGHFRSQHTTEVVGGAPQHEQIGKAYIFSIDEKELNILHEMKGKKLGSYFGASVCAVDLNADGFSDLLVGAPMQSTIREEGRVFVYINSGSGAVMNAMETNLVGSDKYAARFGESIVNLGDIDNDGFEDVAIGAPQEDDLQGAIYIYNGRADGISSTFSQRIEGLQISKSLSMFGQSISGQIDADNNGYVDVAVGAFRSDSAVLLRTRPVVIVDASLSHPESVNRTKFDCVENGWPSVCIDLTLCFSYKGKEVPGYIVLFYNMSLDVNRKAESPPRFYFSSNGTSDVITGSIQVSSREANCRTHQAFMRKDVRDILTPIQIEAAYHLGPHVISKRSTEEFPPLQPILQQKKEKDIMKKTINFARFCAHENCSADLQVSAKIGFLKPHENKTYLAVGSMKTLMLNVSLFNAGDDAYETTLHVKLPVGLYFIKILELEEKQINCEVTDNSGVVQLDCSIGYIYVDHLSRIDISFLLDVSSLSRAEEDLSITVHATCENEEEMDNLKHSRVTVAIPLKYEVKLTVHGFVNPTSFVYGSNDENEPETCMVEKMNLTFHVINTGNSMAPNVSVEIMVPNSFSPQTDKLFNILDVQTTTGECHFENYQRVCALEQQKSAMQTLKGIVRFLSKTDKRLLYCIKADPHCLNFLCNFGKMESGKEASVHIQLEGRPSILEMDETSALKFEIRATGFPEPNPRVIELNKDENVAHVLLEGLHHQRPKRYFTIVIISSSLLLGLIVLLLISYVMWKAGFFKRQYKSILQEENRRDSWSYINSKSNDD

The nature of assay [8]: calorie-restriction mimetic ROS inhibitors, yeast – validation compound set, pilot screen (AID 2706;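 active = superoxide response below 65% of plate, a cut near 3 SD across the whole screen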;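 note: yeast exposed to compound for one week at 30 degrees C before staining; 100% = mean of all compound wells on the same plate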). The conditions noted are these: S. cerevisiae aging, superoxide DHE fluorescence; at 10 µM; stronger effect = lower value.
For assay [9], the target named is Beta-adrenergic receptor kinase 1 (Homo sapiens) (UniProt P25098). The assay is described as follows: GRK2 binders displacing RNA aptamer, biochemical, validation, human GRK2, bead flow cytometry (AID 488806;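 active = aptamer binding inhibition above 30%, about 3 SD of noise from non-fluorescent compounds; inactive = inhibition at or below 30%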). Conditions: bead-bound GRK2, FAM-aptamer displacement, at 10 µM, stronger effect = higher value.
Sequence of Beta-adrenergic receptor kinase 1 (Homo sapiens) (P25098 whole entry, looked up): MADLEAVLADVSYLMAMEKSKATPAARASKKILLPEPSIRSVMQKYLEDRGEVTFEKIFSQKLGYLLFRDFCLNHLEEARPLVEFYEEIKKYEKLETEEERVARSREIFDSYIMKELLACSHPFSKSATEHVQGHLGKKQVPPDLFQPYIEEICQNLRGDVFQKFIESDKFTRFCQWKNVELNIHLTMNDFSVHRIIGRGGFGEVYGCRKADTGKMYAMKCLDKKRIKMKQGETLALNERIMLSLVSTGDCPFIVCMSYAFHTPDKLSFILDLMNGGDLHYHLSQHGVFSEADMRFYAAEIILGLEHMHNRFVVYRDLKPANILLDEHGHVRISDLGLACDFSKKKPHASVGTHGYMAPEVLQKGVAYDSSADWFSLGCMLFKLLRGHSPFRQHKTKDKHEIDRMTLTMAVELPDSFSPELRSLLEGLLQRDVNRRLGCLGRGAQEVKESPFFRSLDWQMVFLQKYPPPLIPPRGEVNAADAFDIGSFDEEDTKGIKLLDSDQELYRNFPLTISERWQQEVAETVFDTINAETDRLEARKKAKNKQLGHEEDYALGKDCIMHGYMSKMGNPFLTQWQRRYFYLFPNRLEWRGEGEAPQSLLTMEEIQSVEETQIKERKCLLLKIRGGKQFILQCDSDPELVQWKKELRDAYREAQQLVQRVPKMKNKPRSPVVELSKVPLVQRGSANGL
Assay [10] addresses Beta-2 adrenergic receptor (Homo sapiens) (UniProt P07550). As to the kind of experiment: agonist-induced loss of surface beta2AR – cell-based, FAP fluorogen, flow cytometry, validation set, pilot screen (AID 504459;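 active = percent response above 42, roughly 3 SD of non-fluorescent test compounds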;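 note: agonist-driven loss of surface beta2AR via internalization measured by FAP dye flow cytometry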). Conditions: Am2.2-beta2AR cells, at 10 µM, stronger effect = higher value.
Assay [11] concerns the target AP-2 complex subunit beta (Homo sapiens) (UniProt P63010). As to the kind of experiment: beta-arrestin/AP2 interaction blockers – biochemical, validation set, GST-AP2 beads, flow cytometry, pilot screen (AID 504541;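 active = inhibition above 54%, about 3 SD of non-fluorescent compounds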;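 note: AP2 carries R879A mutation and is captured from E. coli lysate; bead-bound FITC arrestin peptide fluorescence measuring arrestin peptide binding to AP2; 0% = DMSO wells and 100% = excess unlabeled arrestin peptide control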). Conditions: FITC arrestin peptide, at 10 µM, stronger effect = higher value, AP2 beta2 appendage fragment, R879A mutant.
Assay [12] in a line: cytosolic pH regulators acting via V-ATPase – S. cerevisiae, pHLuorin, HTS validation (AID 504600; in the data active = response above about 15%;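 note: plate controls were DMSO for no effect and reference compound for full effect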). Conditions: V-ATPase proton transport, at 10 µM, stronger effect = higher value.
The test system of assay [13] is anti-desmoglein-3 scFv antibody binding to human DSG3. As to the kind of experiment: blockers of pathogenic pemphigus antibody–desmoglein-3 binding – biochemical, validation compound set, bead-based, flow cytometry, pilot screen (AID 588368;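 active = binding below the plate cutoff, the plate median minus 3 SD, with a reading above zero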;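 note: signal is the median channel fluorescence of bead-bound GFP antibody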). Conditions: Protein G beads, DSG3-Fc, scFv-GFP binding, at 10 µM, stronger effect = lower value.
The nature of assay [14]: Nile Red efflux blockade in pump-expressing yeast – validation compound set, multiplex, phenotypic, pilot screen (AID 588506;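 active = efflux inhibition above 0.42, the validation set average plus 4 SD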;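 note: Nile Red retained in cells so higher fluorescence means more efflux inhibition; 0 = negative control wells and 1 = enniatin B 25 µM full block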). Conditions: S. cerevisiae pump-expressing triplex, Nile Red efflux flow cytometry; at 10 µM; stronger effect = higher value; the pumps come from Candida albicans.
The target in assay [15] is ATP-binding cassette sub-family B member 6 (Homo sapiens) (UniProt Q9NP58). As to the kind of experiment: blockers of ABCB6-driven porphyrin uptake – K562-ABCB6 cells, flow cytometry, validation set, pilot screen (AID 588550;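 active = inhibition above the screen-wide mean plus 3 SD, about 51%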;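 note: 0% = DMSO wells and 100% = benzethonium chloride 70 µM positive control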). The conditions noted are these: K562-ABCB6 porphyrin accumulation, 1 h, at 10 µM, stronger effect = higher value.
Sequence of ATP-binding cassette sub-family B member 6 (Homo sapiens) (Q9NP58 whole entry, looked up): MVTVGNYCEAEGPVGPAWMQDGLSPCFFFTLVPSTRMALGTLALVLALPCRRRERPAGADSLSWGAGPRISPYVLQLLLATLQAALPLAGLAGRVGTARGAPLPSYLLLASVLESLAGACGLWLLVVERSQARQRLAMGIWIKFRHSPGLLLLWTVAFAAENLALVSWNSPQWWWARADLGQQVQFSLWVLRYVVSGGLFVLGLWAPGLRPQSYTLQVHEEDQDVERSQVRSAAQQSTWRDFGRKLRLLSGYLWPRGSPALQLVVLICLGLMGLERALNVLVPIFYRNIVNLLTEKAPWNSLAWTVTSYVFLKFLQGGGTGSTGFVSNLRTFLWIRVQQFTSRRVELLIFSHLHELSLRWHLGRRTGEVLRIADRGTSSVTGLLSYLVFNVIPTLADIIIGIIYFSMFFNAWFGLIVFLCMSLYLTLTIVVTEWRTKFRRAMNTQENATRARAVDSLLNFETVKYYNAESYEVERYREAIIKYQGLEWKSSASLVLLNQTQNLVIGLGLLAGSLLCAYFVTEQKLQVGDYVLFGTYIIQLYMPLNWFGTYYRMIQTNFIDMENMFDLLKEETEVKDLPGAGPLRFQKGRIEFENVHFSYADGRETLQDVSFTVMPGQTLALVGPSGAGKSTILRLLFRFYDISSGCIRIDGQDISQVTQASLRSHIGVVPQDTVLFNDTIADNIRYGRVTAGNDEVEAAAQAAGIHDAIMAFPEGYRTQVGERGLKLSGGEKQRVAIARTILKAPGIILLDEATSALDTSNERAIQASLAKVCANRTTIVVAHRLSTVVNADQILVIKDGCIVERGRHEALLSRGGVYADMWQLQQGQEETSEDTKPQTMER
The nature of assay [16]: AML differentiation inducers, ER-HoxA9 marrow cells – cell-based, GFP/MAC1 double positive, flow cytometry, validation set, primary screen (AID 588685;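 active = differentiation response of at least 50%, scaled between solvent and reference control, from cells with both markers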;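 note: compound exposure lasts four days before antibody staining and flow analysis; 0% = DMSO wells and 100% = 5 µM fulvestrant positive control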). The conditions noted are these: stronger effect = higher value, normalized: vehicle 0, fulvestrant 100.

Sequence of AP-2 complex subunit beta (Homo sapiens) (P63010 whole entry, looked up, the tested form may be a part, one chain of several): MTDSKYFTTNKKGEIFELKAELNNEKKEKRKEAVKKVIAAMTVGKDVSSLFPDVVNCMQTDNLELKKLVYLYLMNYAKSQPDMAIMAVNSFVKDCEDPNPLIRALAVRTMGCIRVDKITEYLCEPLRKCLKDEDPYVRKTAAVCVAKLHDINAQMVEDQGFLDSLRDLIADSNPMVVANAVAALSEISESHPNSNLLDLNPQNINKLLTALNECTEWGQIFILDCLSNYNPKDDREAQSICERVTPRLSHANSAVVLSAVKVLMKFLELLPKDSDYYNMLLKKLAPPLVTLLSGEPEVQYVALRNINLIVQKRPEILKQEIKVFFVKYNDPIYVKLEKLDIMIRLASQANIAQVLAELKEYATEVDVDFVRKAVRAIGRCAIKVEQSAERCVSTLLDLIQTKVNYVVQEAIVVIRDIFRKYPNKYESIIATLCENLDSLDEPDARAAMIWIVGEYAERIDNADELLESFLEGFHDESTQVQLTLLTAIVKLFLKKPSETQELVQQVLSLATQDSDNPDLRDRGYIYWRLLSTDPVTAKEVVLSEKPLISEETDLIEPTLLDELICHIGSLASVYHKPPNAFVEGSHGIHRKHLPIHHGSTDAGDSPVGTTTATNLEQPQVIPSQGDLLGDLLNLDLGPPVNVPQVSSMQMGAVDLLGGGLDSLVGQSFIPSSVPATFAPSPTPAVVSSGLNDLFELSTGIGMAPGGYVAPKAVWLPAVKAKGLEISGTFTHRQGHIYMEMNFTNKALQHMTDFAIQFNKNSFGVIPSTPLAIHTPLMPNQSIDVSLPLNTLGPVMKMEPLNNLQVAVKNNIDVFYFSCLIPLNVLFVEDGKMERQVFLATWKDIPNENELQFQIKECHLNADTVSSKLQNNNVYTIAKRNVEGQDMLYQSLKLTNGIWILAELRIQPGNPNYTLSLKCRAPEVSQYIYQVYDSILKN
Sequence of Beta-2 adrenergic receptor (Homo sapiens) (P07550 whole entry, looked up): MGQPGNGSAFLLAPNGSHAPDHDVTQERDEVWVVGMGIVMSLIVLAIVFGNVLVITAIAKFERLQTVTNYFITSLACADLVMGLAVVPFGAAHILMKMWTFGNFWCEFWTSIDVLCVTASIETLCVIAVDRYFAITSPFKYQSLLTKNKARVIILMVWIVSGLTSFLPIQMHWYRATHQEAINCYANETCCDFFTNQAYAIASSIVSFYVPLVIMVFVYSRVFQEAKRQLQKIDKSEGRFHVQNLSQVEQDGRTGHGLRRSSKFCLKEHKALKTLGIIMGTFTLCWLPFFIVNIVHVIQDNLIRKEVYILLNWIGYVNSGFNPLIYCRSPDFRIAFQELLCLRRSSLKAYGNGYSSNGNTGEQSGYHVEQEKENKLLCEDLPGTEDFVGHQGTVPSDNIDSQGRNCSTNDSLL

Regarding `CCOC(=O)c1oc2cc(O)cc(C)c2c(=O)c1-c1cscn1`, the percent of DMSO control GFP in [1] is 100% (inactive). The GFP response vs DMSO in assay [2] is 105% (inactive); in assay [4], 119% (inactive). In assay [3], the percent response of DMSO control is 91% (inactive). Moreover, the GFP response, % of DMSO in assay [5] was 102% (inactive). The double positive events in [6] was 58.7%. The vesicle binding response in [6] was 182% (inactive). The values for the inhibition in assay [7], in assay [11] and in assay [15] were 3.67% (inactive), 24.6% (inactive) and 3% (inactive), respectively. For the same compound, the superoxide response (% of plate) in assay [8] is 101% (inactive). Besides, the aptamer binding inhibition in assay [9] is 4% (inactive). Moreover, the response in assay [10] was -3.97% (inactive); in [12], -5.59% (inactive). Moreover, the binding (% of control) in assay [13] is 101% (inactive). Besides, the efflux inhibition (fraction of control) in assay [14] is -0.06 (inactive). Also, the differentiation response in assay [16] was 5.6% (inactive).
As to `Cc1ccc(-c2nn(-c3cccc(F)c3)cc2CN2CCN(c3ccccn3)CC2)o1`, in assay [1], the percent of DMSO control GFP was 101% (inactive). The values for the GFP response vs DMSO in assay [2] and in assay [4] were 107% (inactive) and 123% (inactive), respectively. The percent response of DMSO control in [3] was 92% (inactive). The GFP response, % of DMSO in assay [5] is 101% (inactive). Also, the double positive events in assay [6] turned out to be 54.2%. The vesicle binding response in [6] is 2920% (inactive). In addition, the inhibition in assay [7] is 0.94% (inactive); in assay [11] it was 5.48% (inactive); in [15], 12% (inactive). Also, in assay [8], the superoxide response (% of plate) is 95.7% (inactive). Further, the aptamer binding inhibition in assay [9] is 5% (inactive). The response in [10] was 25.4% (inactive); in assay [12] it was -6.07% (inactive). For the same compound, the binding (% of control) in assay [13] is 101% (inactive). Besides, in [14], the efflux inhibition (fraction of control) is 0.37 (inactive). In addition, the differentiation response in assay [16] is -23.2% (inactive).
In the case of `CCOc1ccc(N2C(=O)CNC2=S)cc1`, the percent of DMSO control GFP in assay [1] was 106% (inactive). In addition, the GFP response vs DMSO in assay [2] was 106% (inactive); in [4], 110% (inactive). For the same compound, the percent response of DMSO control in [3] was 105% (inactive). In addition, the GFP response, % of DMSO in assay [5] is 109% (inactive). Also, the double positive events in assay [6] came to 66.1%. Besides, the vesicle binding response in assay [6] is 202% (inactive). Further, the inhibition is -0.27% (inactive) in assay [7], 11.9% (inactive) in [11] and -4% (inactive) in assay [15]. For the same compound, the superoxide response (% of plate) in assay [8] is 105% (inactive). Also, the aptamer binding inhibition in [9] was 2% (inactive). For the same compound, the response in assay [10] was -17.9% (inactive); in assay [12], -2.61% (inactive). Further, in [13], the binding (% of control) is 106% (inactive). In addition, the efflux inhibition (fraction of control) in [14] is -0.09 (inactive). Moreover, the differentiation response in assay [16] is 3.88% (inactive).
Regarding `Cc1ccc(S(=O)(=O)N2CCC(C(=O)N[C@@H](C)C(=O)NC3CCS(=O)(=O)C3)CC2)cc1` (stereo not given in full), the percent of DMSO control GFP in assay [1] is 101% (inactive). Besides, the values for the GFP response vs DMSO in [2] and in assay [4] were 96.6% (inactive) and 89.3% (inactive), respectively. Also, in assay [3], the percent response of DMSO control was 106% (inactive). Moreover, in [5], the GFP response, % of DMSO was 96.3% (inactive). In addition, the double positive events in [6] was determined as 57.7%. Moreover, the vesicle binding response in assay [6] is 144% (inactive). For the same compound, the results for the inhibition in [7], in assay [11] and in assay [15] were 12.3% (inactive), -5.24% (inactive) and 13% (inactive), respectively. The superoxide response (% of plate) in assay [8] was 103% (inactive). Further, the aptamer binding inhibition in [9] is 4% (inactive). In addition, the values for the response in assay [10] and in assay [12] were -1.25% (inactive) and 22.5% (active), respectively. Besides, in [13], the binding (% of control) is 103% (inactive). Further, the efflux inhibition (fraction of control) in [14] is 0.1 (inactive). For the same compound, in assay [16], the differentiation response is -13.3% (inactive).
Consider `CC(C)C12CN3CC(C(C)C)(CN(C1)C3c1ccccc1O)C2=O` (stereo not given), for which the percent of DMSO control GFP in [1] was 94.4% (inactive). In addition, the GFP response vs DMSO is 120% (inactive) in assay [2] and 75.9% (inactive) in assay [4]. Also, the percent response of DMSO control in [3] was 104% (inactive). The GFP response, % of DMSO in assay [5] was 87% (inactive). The compound also registered a double positive events in assay [6] of 66.6%. Moreover, the vesicle binding response in [6] is 192% (inactive). Besides, the inhibition in assay [7] is 10.3% (inactive); in assay [11] it was -9.47% (inactive); in assay [15], 5% (inactive). For the same compound, the superoxide response (% of plate) in assay [8] was 94.7% (inactive). In addition, in [9], the aptamer binding inhibition was 6% (inactive). In addition, the results for the response in assay [10] and in assay [12] were -10.3% (inactive) and -6% (inactive), respectively. Further, in [13], the binding (% of control) is 99% (inactive). Further, in assay [14], the efflux inhibition (fraction of control) was 0.12 (inactive). In addition, the differentiation response in assay [16] was -6.55% (inactive).

Broadly, the inhibition is the drop in the measured response relative to a control, in per cent.
